About 79,000 compounds went through this panel and 15% of them were active in at least one assay; those are over-represented in the sample as a whole. Calls of active or inactive are those of the source. Cut-off read from the data, not from the text of the source: active = growth inhibition above about 70%; inactive = the rest.
test: NCI Yeast Anticancer Drug Screen. Data for the mlh1 rad18 strain (AID 175); conditions: S. cerevisiae mlh1 rad18 strain growth inhibition; at 50.0 µM; active compounds read high
Procedure, shortened: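 Genetically defined yeast (DNA repair-deficient) exposed to compounds; growth inhibition determined relative to vehicle.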

Compound | growth inhibition
Oc1ccccc1N=CC1CCCCC1 | 66.2% (inactive)
CC(O[Si](c1ccccc1)(c1ccccc1)C(C)(C)C)[C@H](NC(=O)OC(C)(C)C)C(=O)O[Si](c1ccccc1)(c1ccccc1)C(C)(C)C (stereo not given in full) | 89% (active)
Cn1c(=O)c2c3oc(=O)cc(O)c3c(=O)n3c4ccccc4n(c1=O)c23 | 42.1% (inactive)
CCCCCCCCCCCCCCC(O)C(=O)O (stereo not given) | 73.5% (active)
O=[N+]([O-])c1cc(I)cc(/C=N/NS(=O)(=O)c2ccc(F)cc2)c1O | 93% (active)
CCC/C=C1/OC(=O)C2=C[C@H]3CC[C@]21[C@]1(OC(=O)C2=C1CCC=C2)[C@H]3CCC | 90.5% (active)
C=C(CC)C[C@@H]1C[C@]2(C(=O)OC)c3[nH]c4ccccc4c3CCN2C1=O | 82.5% (active)
Cc1ccc(N2C(=O)C(Cl)=C(Cl)C2=O)cc1 | 97.5% (active)
COc1cc2c(cc1O)CCCCC2 | 43% (inactive)
CC(C)Cc1cc(O)cc2ccccc12 | 98.8% (active)
CCN(CC)Cc1cc(Nc2c3ccccc3nc3c4ccccc4n(C)c23)ccc1O | 42.9% (inactive)
CC(=O)Nc1ccc(-c2csc(Nc3ccnc4cc(Cl)ccc34)n2)cc1 | 82.9% (active)
NNc1ccccc1F | 98.9% (active)
O=C(O)C1(Cc2ccc3c(c2)CCC3)Cc2ccccc2C1=O (stereo not given) | 87% (active)
c1cc2cc(Cc3ccc4[nH]ccc4c3)ccc2[nH]1 | 92.2% (active)
COc1cc(C(c2cc3c(cc2O)OCO3)N2CCOCC2)ccc1O (stereo not given) | 50.5% (inactive)
Cc1c(N)nc(C2CC(=O)N2CC(N)C(N)=O)nc1C(=O)NC(C(=O)NC(C)C(O)C(C)C(=O)NC(C(=O)NCCc1nc(-c2nc(C(=O)NCCNCC(C)O)cs2)cs1)C(C)O)C(OC1OC(CO)C(O)C(O)C1OC1OC(CO)C(O)C(OC(N)=O)C1O)c1cnc[nH]1 (stereo not given) | 92.5% (active)
Cc1[nH]nc(C(=O)N(C)C)c1N=NN(C)C | 95.6% (active)
CSc1c(S(C)=O)c2ccccc2n1C (stereo not given) | -26.4% (inactive)
CN(C)c1ccc(C=Nc2cnc3ccccc3c2)cc1 | -6.35% (inactive)

Compound | growth inhibition
CCCCCCCCCCCCCCCc1nc(SCC(=O)O)n[nH]1 | 89.5% (active)
Cc1ccc(S(=O)(=O)Oc2c([N+](=O)[O-])cc(C)cc2[N+](=O)[O-])cc1 | 95.1% (active)
CCOC(=O)c1c(Cl)nnc(-c2ccccc2)c1-c1ccccc1 | 98% (active)
Cc1cc(O)c(C=NC(=S)C(N)=S)c(=O)o1 | -38% (inactive)
C/C(=N\NC(=S)NC(C)(C)C)c1ccccn1 | 91.2% (active)
S=C(Nc1ccc(Br)c(Cl)c1)SCc1ccc2c(c1)OCO2 | 87.4% (active)
CC(=O)Nc1ccc(S(=O)(=O)N/N=C/c2cc(I)cc([N+](=O)[O-])c2O)cc1 | 94.3% (active)
CCCC(O)CNCc1ccc(N(C)C)cc1 (stereo not given) | 41.8% (inactive)
CC(=O)Nc1nnc(-c2coc3ccccc3c2=O)s1 | 12.1% (inactive)
COc1ccc(CSC(=S)Nc2ccc(Cl)c(C(F)(F)F)c2)cc1 | 87.2% (active)
CC(=O)Sc1ccc(Br)cc1 | 71.2% (active)
O=C(CNc1cccc(Cl)c1)Nn1c(-c2ccccc2)nc2ccccc2c1=O | 96.7% (active)
Cc1ccc(S(=O)(=O)c2cc(O)c(O)c3ccc(Br)cc23)cc1 | 97.9% (active)
Fc1cccc2c1cc1ccc3cccc4ccc2c1c34 | 91.2% (active)
COC1=C(/C(=N/Nc2ccc([N+](=O)[O-])cc2[N+](=O)[O-])c2ccccc2)COC1=O | 4.9% (inactive)
CCOC(=O)c1cnccc1CC1(C#N)c2ccccc2C=CN1C(=O)c1ccccc1 (stereo not given) | 89.2% (active)
CCCCNc1ccc(-c2c(N)nc(N)nc2CC)cc1[N+](=O)[O-] | 62.8% (inactive)
O=C(NC1CCN(Cc2ccccc2)CC1)c1cccc(I)c1 | 67.5% (inactive)
O/N=C1/CC2CCCc3ccc4cccc1c4c32 (stereo not given) | -4% (inactive)
CC(C)c1cc(O)c2c(c1O)C1CC3C(C)(C)CCC[C@]23C(=O)O1 (stereo not given in full) | 96.2% (active)

From PubChem BioAssay (NCI)
